Measured values reported in PubChem BioAssay AID977607 (Broad Institute, 2014).
Out of some 1,500 compounds screened, about 460 (31%) were called active. Not shown: some 1% with an inconclusive outcome.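 Rule for the calls: active = curve reaches 40% activation over neutral controls at an AC40 no higher than the top valid tested concentration; inconclusive = no clear call, values can overlap the other calls; inactive = signal moving opposite to the expected increase, and the rest.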 These entries were drawn from the full list. Results with a measured potency or affinity are listed apart.

Assay: GLuc-reported insulin release enhancers, glucose-stimulated beta cells – cell-based, INS-1E, Gaussia luciferase, luminescence, cherry-pick, set 2, dose response (AID 977607);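 note: 0% = median of the plate neutral control wells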
Conditions: INS-1E GLuc insulin secretion reporter, 2-3 h, stronger effect = higher value; at 35 µM, 100% = signal doubled over neutral wells unless noted

Max activation, inactive:
COc1ccnc(N2CCN(c3cccc(C(F)(F)F)c3)CC2)c1C#N 81.3%
CN(C)CCCN(C(=O)c1ccco1)c1nc2c(F)cccc2s1 -22.6% [at 0.015 µM, 100% = signal doubled over neutral wells]
CCOc1ccc2ccc(OCC)c(/C=N/n3cnnc3)c2c1 -33.7%
Cc1cc2cc(C#N)c(N3CCOCC3)nc2cc1Cl -10.5% [at 0.015 µM, 100% = signal doubled over neutral wells]
O=C1CC(=O)Nc2cc(S(=O)(=O)NCc3cccs3)ccc2N1 -18.8% [at 0.0016 µM, 100% = signal doubled over neutral wells]
COc1ccc(CCN=C(N)NS(=O)(=O)c2ccc(C)c(C)c2)cc1OC 23.8% [at 0.0016 µM, 100% = signal doubled over neutral wells]
COc1ccc(CCNC(=O)C(=O)NN=C2CCCCCCC2)cc1OC -11.7% [at 0.005 µM, 100% = signal doubled over neutral wells]
CCOC(=O)c1c(S(=O)(=O)NCCc2ccc(OC)c(OC)c2)c(C)n(C)c1C -18.5% [at 0.135 µM, 100% = signal doubled over neutral wells]
COc1ccc(CCNc2ccncn2)cc1OC -13.5% [at 0.0016 µM, 100% = signal doubled over neutral wells]
COc1ccc(CCNS(=O)(=O)c2ccc(Cl)s2)cc1OC 28.1%
COc1ccc(CCN(C)C(=O)CCNS(=O)(=O)c2ccccc2C(F)(F)F)cc1OC -10.8% [at 0.135 µM, 100% = signal doubled over neutral wells]
Cc1ccc(NC(=O)[C@@H](Cc2ccccc2)NC(=O)[C@H]2O[C@@H](n3ccc(=O)[nH]c3=O)[C@H](O)[C@@H]2O)cc1C -17.1% [at 0.015 µM, 100% = signal doubled over neutral wells]
COc1ccc(NC(=O)C2CCCN2S(=O)(=O)c2ccc3c(c2)CC(C)N3C(C)=O)cc1OC (stereo not given) -19.4% [at 0.005 µM, 100% = signal doubled over neutral wells]
COc1cccc(NC(=O)CN(C)C(=O)Cn2[nH]c(=O)c3ccccc3c2=O)c1 -27.7% [at 1.2 µM, 100% = signal doubled over neutral wells]
COc1cc2c(cc1OC)C(CSc1ccccc1C(=O)O)=NC(C)(C)C2 30.8%
O=C(NCC1(O)CCCCC1)C1CCC(=O)N(Cc2ccccc2F)C1 (stereo not given) -16.4%
CN(C(=O)COC(=O)c1cccs1)c1ccccc1 -16.8% [at 0.0016 µM, 100% = signal doubled over neutral wells]
CCOC(=O)c1sc(NC(C)=O)nc1-c1ccccc1 -16.3% [at 0.046 µM, 100% = signal doubled over neutral wells]
O=C(Nc1cccnc1)c1cnn2c(C(F)F)cc(C3CC3)nc12 30.2% [at 11 µM, 100% = signal doubled over neutral wells]
Cc1cc(C(F)F)n2ncc(C(=O)NCc3ccc(F)cc3)c2n1 -18% [at 1.2 µM, 100% = signal doubled over neutral wells]
CC(=O)Nc1cc(-c2ccc(N3CCN(C)CC3)cc2)cn2c(-c3cccc(C(=O)N(C)C)c3)cnc12 -24% [at 0.046 µM, 100% = signal doubled over neutral wells]
COc1ccc(-c2cc(NC=O)c3ncc(-c4ccc(OC)c(OC)c4)n3c2)cc1 90% [at 3.8 µM, 100% = signal doubled over neutral wells]
COc1ccc(CNC(=O)CN2C(=O)NC3(CCCCCC3)C2=O)cc1 -13.8% [at 0.005 µM, 100% = signal doubled over neutral wells]
CCC(O)c1nc2ccccc2n1CCc1ccccc1 (stereo not given) -18.7% [at 0.005 µM, 100% = signal doubled over neutral wells]
CCOC(=O)c1nc2nc(-c3cccs3)cc(C(F)(F)F)n2n1 -16% [at 0.135 µM, 100% = signal doubled over neutral wells]
CC1Cc2ccccc2N1C(=S)NC(=O)c1cccc(Br)c1 (stereo not given) -15.5% [at 0.005 µM, 100% = signal doubled over neutral wells]
Cc1c(Cc2ccccc2)sc(NC(=O)C(C)(C)C)c1C(N)=O -18.8% [at 0.015 µM, 100% = signal doubled over neutral wells]
COc1ccc(/C(C)=N/Nc2ccc(C(=O)O)cc2)cc1OC 24.3%
COc1ccc(C(=O)/C=C2\NCCc3cc(OC)c(OC)cc32)cc1OC 24%
C=CCN1C(=O)c2n[nH]c(COC)c2C1c1ccc(F)cc1 (stereo not given) -25.3% [at 0.015 µM, 100% = signal doubled over neutral wells]
Cc1cc(=O)oc2c3c(cc(OCC(=O)NC(C)C)c12)OC(C)(C)CC3 34% [at 0.42 µM, 100% = signal doubled over neutral wells]
CC(=O)Nc1ccc(-c2ccnc3c2CC(C)(C(=O)Nc2cccc(OC(F)(F)F)c2)O3)cc1 (stereo not given) -44.4%
Nn1c(-c2ccccc2)cc(-c2ccccc2)cc1=O 27.3%
CNc1nc(OCC#N)nc(N2CCCCC2)n1 25%
COc1ccc(C(=O)N2CCc3cc(OC)c(OC)cc3C2c2ccc(OC)c(OC)c2)cc1OC (stereo not given) 24.4% [at 0.005 µM, 100% = signal doubled over neutral wells]
COc1cc2c(cc1OC)CN(C(=O)Cc1ccccc1)CC2 -21.2%
Cc1ccccc1SC1CCN(C(=O)C2CCC(=O)N(C3CC3)C2)CC1 (stereo not given) -25.3%
CCOc1ccc(OCCC(=O)N(CC)CC(=O)NCc2cccs2)cc1 -21% [at 11 µM, 100% = signal doubled over neutral wells]
O=C(CC(NC(=O)c1ccccc1)c1ccccc1)Nc1cccc2ccccc12 (stereo not given) -27.5%
Nc1[nH]c(C(=O)c2ccccc2)c(-c2c(F)cccc2F)c1C(=O)c1ccc(Cl)c(Cl)c1 53.9%
C#Cc1cccc(-n2nnc(C(=O)OC)c2-c2ccccc2)c1 -13.8% [at 0.42 µM, 100% = signal doubled over neutral wells]
COC(=O)C1=C(C)NC(=S)NC1c1ccc(OC)cc1 (stereo not given) -18.4% [at 0.135 µM, 100% = signal doubled over neutral wells]
COc1ccc(CCC(=O)NC2CCC(C)CC2)cc1 (stereo not given) -13.6% [at 0.135 µM, 100% = signal doubled over neutral wells]
c1ccc2c(NCC3CCCO3)nc(N3CCCCC3)nc2c1 (stereo not given) -16.1% [at 3.8 µM, 100% = signal doubled over neutral wells]
CC1=CC(c2ccccc2)n2nc(NC(=O)CCC(=O)O)nc2N1 (stereo not given) -12.8% [at 1.2 µM, 100% = signal doubled over neutral wells]
CC(=O)c1ccc(OCC(=O)N(C2CCCCC2)C2CCS(=O)(=O)C2)cc1 (stereo not given) -11% [at 0.0016 µM, 100% = signal doubled over neutral wells]
COc1cc2c(cc1OC)CN(C(=O)CNS(=O)(=O)c1ccc(C)c(C)c1)CC2 13.4% [at 11 µM, 100% = signal doubled over neutral wells]
CN(C)CCCN(C(=O)CCOc1ccccc1)c1nc2ccc(F)cc2s1 -14.1% [at 0.015 µM, 100% = signal doubled over neutral wells]
CCN(Cc1ccccc1)S(=O)(=O)c1ccc(C(=O)Nc2nnc(C)o2)cc1 39.3% [at 3.8 µM, 100% = signal doubled over neutral wells]
COc1ccccc1-c1cnc2c(c1)C(=O)N([C@H](C)CO)C[C@@H](C)[C@@H](CN(C)C(C)=O)O2 35.5% [at 0.015 µM, 100% = signal doubled over neutral wells]
O=C(NC1CCCCC1)c1cccnc1Sc1ccccc1 -28.1% [at 0.015 µM, 100% = signal doubled over neutral wells]
CCCCc1nc(NCCN)c(C#N)c2c1CSC(C)(C)C2 -17.6% [at 0.046 µM, 100% = signal doubled over neutral wells]
O=C(Nc1ccc(Br)cc1)c1cc2ccccn2n1 -31.1% [at 0.42 µM, 100% = signal doubled over neutral wells]
O=C(NC(=S)NCC1CCCO1)c1ccc(Cl)cc1Cl (stereo not given) -19.4% [at 0.005 µM, 100% = signal doubled over neutral wells]
O=C(OCc1c(-c2ccccc2)ncc2ccccc12)c1cccs1 -36.4% [at 11 µM, 100% = signal doubled over neutral wells]
